These results are taken from PubChem BioAssay.

Assay [1] in a line: inhibitors of TNFa-induced NFkB p65 translocation, primary screen, imaging, HUVEC, MLSMR starter and 10KST1 sets (AID 438;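 active = inhibition above 20% together with a positive visual image hit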;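 note: compound added about 3h40 before a 20 min TNFalpha stimulation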;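 for inhibition: signal is the nuclear over cytoplasmic p65 intensity ratio per well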). The following applies: HUVEC TNFa-induced p65 nuclear translocation; cell count: measured here: nuclei count (cytotoxicity indicator), at 2.08 µM; inhibition: at 2 µM, stronger effect = higher value, 0% TNFa-plus-vehicle, 100% no-TNFa wells.
Assay [2] in a line: reduction of polyQ htt aggregates in cells – imaging, exon1htt(103Q)mCFP cells, high-content imaging, primary screen (AID 483;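 active = visual image review flags a hit and inhibition of aggregation exceeds 20%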;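 note: compound exposure lasted 3 days before fixation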;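 for nuclei count: percent of the per-plate median nuclei count of sample wells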). The following applies: exon1htt(103Q)mCFP cell line, aggregate imaging, at 2 µM; inhibition of aggregation: stronger effect = higher value; nuclei count: measured here: cell count, toxicity.
Assay [3] is described as follows: endothelial E-selectin expression blockers – imaging, HUVEC, immunofluorescence, MLSMR starter and 10KST1 sets, primary screen (AID 487;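 active = visually confirmed hit in the image check and inhibition above 20%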;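 for inhibition: signal is fraction of cell area covered by stained E-selectin grains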;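 for nuclei count: 100% = median nuclei count of all wells on the same plate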). The note with it: HUVEC TNFalpha-induced E-selectin immunofluorescence imaging, at 2 µM; inhibition: stronger effect = higher value; nuclei count: measured here: cell number, toxicity.
Assay [4] concerns the target Voltage-gated potassium channel subunit beta-2 (Rattus norvegicus) (UniProt P62483). Briefly: inhibitors of rat Kvbeta2 reductase activity – biochemical, NADPH fluorescence, primary screen (AID 622;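 active = fluorescence slope higher than the sample average by over 3 SD, cut at about -0.22 in these data, passing the limit was not always enough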;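 note: slope of raw intensity against log time taken from 70 to 1610 s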). The following applies: recombinant KvBeta, 4-cyanobenzaldehyde reduction, at 10 µM, stronger effect = higher value.
For assay [5] the target is unchanged. The assay can be described thus: enhancers of rat Kvbeta2 NADPH turnover – biochemical, NADPH fluorescence, primary screen (AID 623;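 active = NADPH fluorescence slope more negative than the mean of all samples by about 3 SD, 99.7% confidence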;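 note: fluorescence intensity change per second fitted from 20 to 320 s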). The note with it: Recombinant KvBeta, NADPH fluorescence decrease slope, 10 min; at 10 µM; stronger effect = lower value.
The target in assay [6] is Alpha-2C adrenergic receptor (Homo sapiens) (UniProt P18825). The assay can be described thus: compounds altering alpha2C-coupled GIRK flux – cell-based, HEK293 alpha2C/GIRK1/2, thallium flux, primary screen (AID 624).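 Note: slope of fluorescence ratio to pre-addition baseline per second over 15 to 24 s.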 The note with it: thallium flux BTC fluorescence, at 10 µM, actives lie on both sides.
Sequence of Alpha-2C adrenergic receptor (Homo sapiens) (P18825 whole entry, looked up): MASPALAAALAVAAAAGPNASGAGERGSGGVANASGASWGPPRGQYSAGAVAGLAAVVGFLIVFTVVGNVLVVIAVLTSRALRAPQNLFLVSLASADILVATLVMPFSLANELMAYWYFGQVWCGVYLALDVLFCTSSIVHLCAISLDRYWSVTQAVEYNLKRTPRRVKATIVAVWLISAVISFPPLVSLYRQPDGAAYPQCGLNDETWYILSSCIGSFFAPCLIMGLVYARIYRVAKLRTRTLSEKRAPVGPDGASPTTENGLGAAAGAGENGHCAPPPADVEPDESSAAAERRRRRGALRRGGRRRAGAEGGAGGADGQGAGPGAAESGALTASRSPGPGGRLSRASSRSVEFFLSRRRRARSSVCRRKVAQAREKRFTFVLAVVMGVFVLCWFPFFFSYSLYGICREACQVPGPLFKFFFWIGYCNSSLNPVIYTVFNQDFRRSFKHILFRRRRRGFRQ
The nature of assay [7]: blockers of RIG-like receptor reporter activation – cell-based, Sendai virus stimulus, luciferase, 10K MLSCN set, TLR/RLR signaling modifier project, primary screen (AID 602276;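 active = inhibition at or above 50% at 10 µM; inactive = inhibition below 50%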;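 note: firefly luciferase from ISG56 promoter only with Renilla not read in this screen; 0% = Sendai virus plus DMSO and 100% = medium plus DMSO without virus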). The note with it: HEK293 RL24 IRF3 luciferase reporter, at 10 µM, stronger effect = higher value. (In general: In a reporter assay the amount or activity of a reporter protein is the signal.)
Assay [8] in a line: TLR3 IRF3 reporter activation blockers – cell-based, poly I:C stimulus, luciferase, 10K MLSCN set, primary screen (AID 602277;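 active = inhibition of the reporter signal at or above 50%; inactive = inhibition below 50%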). The note with it: HEK293-TLR3 RL24 IRF3 luciferase reporter, at 10 µM, stronger effect = higher value.

As a reminder, the inhibition is the drop in the measured response relative to a control, in per cent.

The source made the active and inactive calls.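 Rule for the calls, unless noted: active = fluorescence slope after compound addition differing from the mean of all screened samples at 99.7% confidence, in either direction; inactive = the rest.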

Sequence of Voltage-gated potassium channel subunit beta-2 (Rattus norvegicus) (P62483 whole entry, looked up): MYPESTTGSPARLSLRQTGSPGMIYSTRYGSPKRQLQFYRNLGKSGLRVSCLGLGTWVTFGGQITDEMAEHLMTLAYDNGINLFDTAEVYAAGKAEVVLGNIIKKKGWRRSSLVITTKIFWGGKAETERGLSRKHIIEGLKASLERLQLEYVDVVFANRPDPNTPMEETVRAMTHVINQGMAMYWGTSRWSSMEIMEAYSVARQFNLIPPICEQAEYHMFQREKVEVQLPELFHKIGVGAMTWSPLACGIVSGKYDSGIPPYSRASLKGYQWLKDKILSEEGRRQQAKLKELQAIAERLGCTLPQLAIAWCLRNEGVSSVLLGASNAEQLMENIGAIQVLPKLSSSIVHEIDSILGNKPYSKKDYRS

As to `CCn1nc(C)c(NC(=O)c2cc(Br)ccc2Cl)c1C`, the cell count in assay [1] came out at 497. Also, the inhibition in assay [1] is -5.8% (inactive); in assay [3], -17.6% (inactive); in assay [7], 14.4% (inactive); in assay [8], 25% (inactive). The inhibition of aggregation in assay [2] is -21.4% (inactive). In addition, the nuclei count in assay [2] was 111%; in assay [3] it was 115%. In addition, in assay [4], the fluorescence slope is -0.445 (inactive). In addition, the NADPH fluorescence slope in assay [5] is -0.000104 (inactive). Further, the slope in assay [6] is 0.00617 (inactive).
Consider `Cc1nc2ncnn2c(C)c1CCC(=O)NCCCN1CCN(c2cccc(Cl)c2)CC1`, for which, in assay [1], the cell count was found to be 352. Besides, the inhibition in assay [1] is -2% (inactive); in assay [3], -40.4% (inactive); in assay [7] it was 4.7% (inactive); in assay [8], 16.9% (inactive). The inhibition of aggregation in assay [2] was -0.5% (inactive). For the same molecule, the nuclei count in assay [2] is 99.1%; in assay [3], 107%. Moreover, in assay [4], the fluorescence slope was -0.505 (inactive). The NADPH fluorescence slope in assay [5] is -5.1e-05 (inactive). The slope in assay [6] is 0.0065 (inactive).
For the molecule `CCOC(=O)N1CCC(NC(=O)c2ccc3c(c2)sc2nc(-c4cccc(OC)c4)cn23)CC1`, in assay [1], the cell count is 415. Besides, the inhibition is 8% (inactive) in assay [1], -3.7% (inactive) in assay [3], -22.7% (inactive) in assay [7] and -70.4% (inactive) in assay [8]. The inhibition of aggregation in assay [2] was 8.8% (inactive). The results for the nuclei count in assay [2] and in assay [3] were 93.6% and 108%, respectively. For the same molecule, the fluorescence slope in assay [4] was -0.485 (inactive). Moreover, the NADPH fluorescence slope in assay [5] is -2.7e-05 (inactive). For the same molecule, in assay [6], the slope was 0.00825 (inactive).
On to `CC1CCCCC1NC(=O)CCCc1nc2ccccc2c(=O)[nH]1` (centres undefined), for which the cell count in assay [1] stood at 364. Further, the inhibition in assay [1] is -2.1% (inactive); in assay [3], -11.1% (inactive); in assay [7] it was 7.71% (inactive); in assay [8], 17.2% (inactive). Besides, in assay [2], the inhibition of aggregation was 5.3% (inactive). Also, the values for the nuclei count in assay [2] and in assay [3] were 87.7% and 79.6%, respectively. Besides, the fluorescence slope in assay [4] is -0.618 (inactive). In addition, in assay [5], the NADPH fluorescence slope was -2.3e-05 (inactive). In addition, the slope in assay [6] was 0.00379 (inactive).
As to `COC(=O)c1ccccc1NC(=O)c1ccc(-c2ccccc2F)o1`, the cell count in assay [1] was 516. Further, the inhibition in assay [1] was -5.3% (inactive); in assay [3] it was -37.1% (inactive); in assay [7], 19.2% (inactive); in assay [8], -29.6% (inactive). In addition, the inhibition of aggregation in assay [2] was -24.1% (inactive). The nuclei count in assay [2] turned out to be 111%; in assay [3], 103%. Besides, the fluorescence slope in assay [4] is -0.469 (inactive). In assay [5], the NADPH fluorescence slope is -1.5e-06 (inactive). For the same molecule, the slope in assay [6] is 0.00728 (inactive).
As for `O=S(=O)(c1ccccc1)c1nc(-c2cccs2)oc1NCC1CCCO1` (centres undefined), the cell count in assay [1] stood at 566. In addition, the inhibition was -1.8% (inactive) in assay [1], -17.9% (inactive) in assay [3], -17.6% (inactive) in assay [7] and -20.5% (inactive) in assay [8]. In addition, the inhibition of aggregation in assay [2] was 11.4% (inactive). Also, the nuclei count in assay [2] was 108%; in assay [3], 104%. Moreover, the fluorescence slope in assay [4] was -0.538 (inactive). The NADPH fluorescence slope in assay [5] is 5.1e-06 (inactive). Moreover, the slope in assay [6] was 0.00406 (inactive).
`CC(=O)NCCc1nc2ccccc2[nH]1`: the cell count in assay [1] was 736. For the same molecule, the inhibition in assay [1] was -4.3% (inactive); in assay [3] it was -6.5% (inactive); in assay [7], 12.7% (inactive); in assay [8] it was 33.6% (inactive). The inhibition of aggregation in assay [2] is -14% (inactive). The nuclei count in assay [2] is 114%; in assay [3], 106%. Also, the fluorescence slope in assay [4] is -0.553 (inactive). The NADPH fluorescence slope in assay [5] is -2.7e-05 (inactive). In addition, the slope in assay [6] is 0.00636 (inactive).
As for `COc1ccc2[nH]c(=O)c(CN(C(=O)c3cccnc3)c3ccccc3OC)cc2c1`, in assay [1], the cell count was found to be 466. Further, the inhibition in assay [1] is -3.3% (inactive); in assay [3], -19.8% (inactive); in assay [7] it was 12.5% (inactive); in assay [8], 22.6% (inactive). Besides, in assay [2], the inhibition of aggregation was -3% (inactive). For the same molecule, the figures for the nuclei count in assay [2] and in assay [3] were 114% and 113%, respectively. The fluorescence slope in assay [4] is -0.449 (inactive). For the same molecule, in assay [5], the NADPH fluorescence slope was 1.5e-05 (inactive). In assay [6], the slope was 0.00765 (inactive).
Take `CCC(C)c1ccc(NC(=O)c2cccnc2)cc1` (centres undefined): the cell count in assay [1] worked out at 393. The inhibition in assay [1] is 18% (inactive); in assay [3] it was -48.5% (inactive); in assay [7], -47.8% (inactive); in assay [8], -142% (inactive). Moreover, the inhibition of aggregation in assay [2] is 2.8% (inactive). For the same molecule, the nuclei count is 113% in assay [2] and 130% in assay [3]. Further, the fluorescence slope in assay [4] is -0.395 (inactive). The NADPH fluorescence slope in assay [5] was 3e-05 (inactive). For the same molecule, the slope in assay [6] was 0.00669 (inactive).
On to `O=C(COC(=O)c1ccccc1Oc1ccccc1)NC1CCS(=O)(=O)C1` (centres undefined), for which the cell count in assay [1] worked out at 33. Moreover, the inhibition in assay [1] was 74.9% (active); in assay [3] it was -124% (inactive); in assay [7], 8.04% (inactive); in assay [8], -20% (inactive). The inhibition of aggregation in assay [2] was 0% (inactive). In addition, the nuclei count came to 95.2% in assay [2] and 116% in assay [3]. The fluorescence slope in assay [4] was -0.521 (inactive). Further, the NADPH fluorescence slope in assay [5] is -1.6e-05 (inactive). In addition, in assay [6], the slope is 0.00666 (inactive).
`CCCC(=O)Nc1cc(C)c2c(=O)oc3ccccc3c2n1`: the cell count in assay [1] is 627. For the same molecule, the inhibition is -24.4% (inactive) in assay [1], -37.2% (inactive) in assay [3], -9.8% (inactive) in assay [7] and -24.7% (inactive) in assay [8]. Moreover, the inhibition of aggregation in assay [2] is -6.5% (inactive). For the same molecule, the nuclei count turned out to be 97.4% in assay [2] and 121% in assay [3]. Also, the fluorescence slope in assay [4] was -0.447 (inactive). Moreover, the NADPH fluorescence slope in assay [5] is -7.8e-05 (inactive). The slope in assay [6] was 0.0057 (inactive).
Turning to `CCOc1ccc(NCc2nnc(SCC(=O)Nc3cc(C)on3)n2-c2ccccc2OC)cc1`, in assay [1], the cell count came to 325. Also, the inhibition is -9.3% (inactive) in assay [1], 41.6% (inactive) in assay [3], 20.4% (inactive) in assay [7] and 30.4% (inactive) in assay [8]. The inhibition of aggregation in assay [2] was -6.4% (inactive). Also, the nuclei count was 101% in assay [2] and 107% in assay [3]. In assay [4], the fluorescence slope is -0.452 (inactive). Also, the NADPH fluorescence slope in assay [5] is -2.8e-05 (inactive). In assay [6], the slope is 0.00835 (inactive).
As to `COP(C)(=O)c1c(C)nn(-c2ccccc2)c1C` (centres undefined), the cell count in assay [1] is 558. The inhibition is 6.8% (inactive) in assay [1], -11.2% (inactive) in assay [3], 8.87% (inactive) in assay [7] and 37.6% (inactive) in assay [8]. Moreover, the inhibition of aggregation in assay [2] was -0.1% (inactive). For the same molecule, the nuclei count in assay [2] turned out to be 95.4%; in assay [3] it was 112%. The fluorescence slope in assay [4] is -0.424 (inactive). In addition, in assay [5], the NADPH fluorescence slope is -2.1e-06 (inactive). Also, the slope in assay [6] is 0.00629 (inactive).
`COc1cc2c(cc1NC(=O)CN1CCN(S(=O)(=O)c3ccc(F)cc3)CC1)oc1ccccc12`: the cell count in assay [1] worked out at 583. For the same molecule, the inhibition in assay [1] is -2.4% (inactive); in assay [3], -33.6% (inactive); in assay [7], 2.2% (inactive); in assay [8], 30.3% (inactive). In addition, in assay [2], the inhibition of aggregation is -2.8% (inactive). The nuclei count in assay [2] amounted to 95.8%; in assay [3] it was 88.8%. Moreover, the fluorescence slope in assay [4] was -0.364 (inactive). In assay [5], the NADPH fluorescence slope was 1.3e-05 (inactive). Further, the slope in assay [6] was 0.0037 (inactive).
